The text below walks through data of ChEMBL document CHEMBL1961873, “Compounds: GSK PKIS; Assays: Nanosyn kinase panel” (2012).

Several values for one entry are separate records, joined by “and”; a condition that tells them apart may be missing. Equal entries are not always repeated.

The target in assay [1] is T1, Mitogen-activated protein kinase 12 (Homo sapiens) (UniProt P53778).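 Note: values are averaged p38gamma kinase inhibition readings, compounds tested at 1 µM.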
T1 sequence (whole entry): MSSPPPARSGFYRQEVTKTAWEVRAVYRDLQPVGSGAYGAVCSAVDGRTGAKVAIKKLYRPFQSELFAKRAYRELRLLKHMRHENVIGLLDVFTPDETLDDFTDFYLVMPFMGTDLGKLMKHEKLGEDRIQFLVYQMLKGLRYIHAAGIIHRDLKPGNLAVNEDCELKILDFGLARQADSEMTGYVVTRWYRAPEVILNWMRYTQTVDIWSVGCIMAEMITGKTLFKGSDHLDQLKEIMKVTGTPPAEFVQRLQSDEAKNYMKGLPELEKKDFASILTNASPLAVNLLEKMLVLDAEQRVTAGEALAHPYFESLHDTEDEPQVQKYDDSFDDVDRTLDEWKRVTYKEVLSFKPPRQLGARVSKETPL
The conditions noted are these: at 1 µM.

In assay [2] the target is SRSF protein kinase 1 (Homo sapiens) (UniProt Q96SB4). Conditions: at 0.1 µM.
Assay [3] shares this target. Conditions: at 1 µM.
The target of assay [4] is Phosphatidylinositol 4,5-bisphosphate 3-kinase catalytic subunit alpha isoform (Homo sapiens) (UniProt P42336). Conditions: at 0.1 µM.
For assay [5] the target is unchanged. Conditions: at 1 µM.
For assay [6], the target named is T2, Phosphatidylinositol 4,5-bisphosphate 3-kinase catalytic subunit delta isoform (Homo sapiens) (UniProt O00329).
T2 sequence (whole entry): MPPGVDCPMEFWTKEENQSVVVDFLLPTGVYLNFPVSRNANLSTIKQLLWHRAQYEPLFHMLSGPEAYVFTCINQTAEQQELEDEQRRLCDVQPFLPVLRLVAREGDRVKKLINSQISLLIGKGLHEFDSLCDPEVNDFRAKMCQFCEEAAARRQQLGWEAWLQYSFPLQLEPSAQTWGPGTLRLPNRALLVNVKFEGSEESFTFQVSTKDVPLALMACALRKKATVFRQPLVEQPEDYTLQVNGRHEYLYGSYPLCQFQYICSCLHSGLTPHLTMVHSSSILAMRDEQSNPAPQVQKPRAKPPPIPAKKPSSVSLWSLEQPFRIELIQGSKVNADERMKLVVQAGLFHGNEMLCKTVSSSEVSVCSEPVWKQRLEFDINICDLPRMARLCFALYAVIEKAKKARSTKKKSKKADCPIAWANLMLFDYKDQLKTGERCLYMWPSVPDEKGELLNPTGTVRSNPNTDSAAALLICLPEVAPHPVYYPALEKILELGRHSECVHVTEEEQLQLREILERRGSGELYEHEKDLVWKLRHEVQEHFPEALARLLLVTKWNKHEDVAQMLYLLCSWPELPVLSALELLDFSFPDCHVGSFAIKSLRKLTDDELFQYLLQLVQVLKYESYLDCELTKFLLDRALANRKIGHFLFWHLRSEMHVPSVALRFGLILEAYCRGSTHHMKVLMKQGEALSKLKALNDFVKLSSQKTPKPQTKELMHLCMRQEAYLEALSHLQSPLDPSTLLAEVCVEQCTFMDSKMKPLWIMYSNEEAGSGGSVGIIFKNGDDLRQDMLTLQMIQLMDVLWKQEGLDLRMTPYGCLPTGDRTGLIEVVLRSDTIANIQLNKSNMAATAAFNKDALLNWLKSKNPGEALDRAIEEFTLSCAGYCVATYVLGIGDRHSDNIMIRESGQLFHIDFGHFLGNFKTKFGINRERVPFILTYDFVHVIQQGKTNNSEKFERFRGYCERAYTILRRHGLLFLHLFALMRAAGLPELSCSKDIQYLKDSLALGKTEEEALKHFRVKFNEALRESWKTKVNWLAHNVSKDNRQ
Conditions: at 0.1 µM.

Assay [7] addresses T2, Phosphatidylinositol 4,5-bisphosphate 3-kinase catalytic subunit delta isoform (Homo sapiens). The conditions noted are these: at 1 µM.
Assay [8] deals with Phosphatidylinositol 4-kinase beta (Homo sapiens) (UniProt Q9UBF8). Conditions: at 0.1 µM.
For assay [9] the target is unchanged. Conditions: at 1 µM.
Assay [10] addresses Sphingosine kinase 1 (Homo sapiens) (UniProt Q9NYA1). The conditions noted are these: at 0.1 µM.

Chain of Phosphatidylinositol 4,5-bisphosphate 3-kinase catalytic subunit alpha isoform (Homo sapiens) (P42336 whole entry, canonical isoform): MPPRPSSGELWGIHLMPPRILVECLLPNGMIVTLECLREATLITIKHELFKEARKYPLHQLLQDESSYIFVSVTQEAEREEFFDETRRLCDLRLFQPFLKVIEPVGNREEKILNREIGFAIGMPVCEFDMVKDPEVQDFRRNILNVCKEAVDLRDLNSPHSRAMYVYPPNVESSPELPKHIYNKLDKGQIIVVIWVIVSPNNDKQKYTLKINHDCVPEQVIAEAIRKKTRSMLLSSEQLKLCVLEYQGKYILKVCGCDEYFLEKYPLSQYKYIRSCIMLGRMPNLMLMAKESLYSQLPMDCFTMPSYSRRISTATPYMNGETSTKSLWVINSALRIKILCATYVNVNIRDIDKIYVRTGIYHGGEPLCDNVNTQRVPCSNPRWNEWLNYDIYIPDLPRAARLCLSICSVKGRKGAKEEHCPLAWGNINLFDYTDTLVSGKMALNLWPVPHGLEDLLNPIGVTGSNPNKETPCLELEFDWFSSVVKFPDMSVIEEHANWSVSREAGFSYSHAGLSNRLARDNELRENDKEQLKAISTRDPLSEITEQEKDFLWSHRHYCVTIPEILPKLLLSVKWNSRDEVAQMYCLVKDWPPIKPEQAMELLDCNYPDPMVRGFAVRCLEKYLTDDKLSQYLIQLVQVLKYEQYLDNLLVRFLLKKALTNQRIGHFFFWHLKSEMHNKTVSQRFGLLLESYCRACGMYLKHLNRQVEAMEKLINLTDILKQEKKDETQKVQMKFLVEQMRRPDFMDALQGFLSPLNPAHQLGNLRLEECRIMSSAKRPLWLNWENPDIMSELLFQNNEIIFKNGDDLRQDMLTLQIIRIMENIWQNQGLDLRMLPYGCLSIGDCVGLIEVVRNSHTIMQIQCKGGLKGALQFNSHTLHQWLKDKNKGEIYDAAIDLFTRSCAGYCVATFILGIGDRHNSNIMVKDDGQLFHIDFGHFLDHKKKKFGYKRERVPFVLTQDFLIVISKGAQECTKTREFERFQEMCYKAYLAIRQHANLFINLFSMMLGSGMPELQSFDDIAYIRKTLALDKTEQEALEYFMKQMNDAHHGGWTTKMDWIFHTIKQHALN
Chain of Phosphatidylinositol 4-kinase beta (Homo sapiens) (Q9UBF8 2-816 limits assumed): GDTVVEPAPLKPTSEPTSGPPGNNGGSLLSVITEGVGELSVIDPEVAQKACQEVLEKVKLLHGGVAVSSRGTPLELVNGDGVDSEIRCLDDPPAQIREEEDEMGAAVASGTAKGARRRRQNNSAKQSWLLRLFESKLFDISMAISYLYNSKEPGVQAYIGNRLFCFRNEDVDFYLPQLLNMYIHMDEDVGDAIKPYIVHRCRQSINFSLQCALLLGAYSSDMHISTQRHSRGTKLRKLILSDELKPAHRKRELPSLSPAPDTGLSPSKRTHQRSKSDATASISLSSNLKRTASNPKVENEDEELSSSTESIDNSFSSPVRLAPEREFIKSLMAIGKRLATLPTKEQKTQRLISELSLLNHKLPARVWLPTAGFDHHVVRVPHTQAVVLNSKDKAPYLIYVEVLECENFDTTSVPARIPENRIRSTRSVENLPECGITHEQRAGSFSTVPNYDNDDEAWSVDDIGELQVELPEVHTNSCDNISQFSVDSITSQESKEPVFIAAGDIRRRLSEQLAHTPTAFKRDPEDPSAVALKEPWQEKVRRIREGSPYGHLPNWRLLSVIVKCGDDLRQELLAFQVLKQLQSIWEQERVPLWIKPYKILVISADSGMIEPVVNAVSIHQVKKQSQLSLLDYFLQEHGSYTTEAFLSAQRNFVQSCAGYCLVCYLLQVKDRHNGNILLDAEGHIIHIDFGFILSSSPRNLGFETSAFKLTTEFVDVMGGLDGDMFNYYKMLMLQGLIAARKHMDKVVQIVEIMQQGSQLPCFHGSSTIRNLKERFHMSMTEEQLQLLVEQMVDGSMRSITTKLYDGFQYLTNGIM
Chain of Sphingosine kinase 1 (Homo sapiens) (Q9NYA1 whole entry): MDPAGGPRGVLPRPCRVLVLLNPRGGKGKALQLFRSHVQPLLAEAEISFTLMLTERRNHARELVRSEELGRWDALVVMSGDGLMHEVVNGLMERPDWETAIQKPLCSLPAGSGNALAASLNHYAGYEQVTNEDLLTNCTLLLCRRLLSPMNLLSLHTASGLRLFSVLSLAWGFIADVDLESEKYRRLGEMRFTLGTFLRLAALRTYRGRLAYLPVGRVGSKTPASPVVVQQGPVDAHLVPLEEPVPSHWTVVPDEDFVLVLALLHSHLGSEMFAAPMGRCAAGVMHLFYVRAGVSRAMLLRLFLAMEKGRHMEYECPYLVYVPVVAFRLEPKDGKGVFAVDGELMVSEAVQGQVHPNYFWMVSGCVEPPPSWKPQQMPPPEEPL
Chain of SRSF protein kinase 1 (Homo sapiens) (Q96SB4 whole entry): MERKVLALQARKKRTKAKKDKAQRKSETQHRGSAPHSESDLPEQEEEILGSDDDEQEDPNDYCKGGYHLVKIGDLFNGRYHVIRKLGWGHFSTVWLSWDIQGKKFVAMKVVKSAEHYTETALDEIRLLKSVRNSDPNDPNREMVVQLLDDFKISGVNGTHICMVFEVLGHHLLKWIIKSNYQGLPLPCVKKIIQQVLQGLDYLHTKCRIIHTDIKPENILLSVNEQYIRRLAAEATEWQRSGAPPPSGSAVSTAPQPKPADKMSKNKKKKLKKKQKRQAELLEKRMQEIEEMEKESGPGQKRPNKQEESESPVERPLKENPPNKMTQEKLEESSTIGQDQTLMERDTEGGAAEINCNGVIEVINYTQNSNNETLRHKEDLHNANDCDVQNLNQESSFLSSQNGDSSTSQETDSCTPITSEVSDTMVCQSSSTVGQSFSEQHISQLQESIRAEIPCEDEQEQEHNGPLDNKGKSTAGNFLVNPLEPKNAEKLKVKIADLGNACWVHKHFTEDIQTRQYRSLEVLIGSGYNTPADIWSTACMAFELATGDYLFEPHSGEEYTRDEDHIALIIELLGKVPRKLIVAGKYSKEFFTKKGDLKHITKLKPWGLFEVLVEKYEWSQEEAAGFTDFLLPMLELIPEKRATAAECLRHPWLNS

For `COc1cc(N2CCN(C(C)C)CC2)ccc1Nc1nc(Nc2cccc3ncccc23)c2cc[nH]c2n1`, the inhibition (in general, the relative decrease from the control value, in per cent) was -0.51% in assay [1]; -1.39% in assay [2]; -1.2% in assay [3]; -0.92% in assay [4]; 1.96% in assay [5]; -1.65% in [6]. The inhibition is 4.18% in assay [7], 5.9% in assay [8], -2.85% in assay [9] and 0% in [10].
For `CS(=O)(=O)CCNCc1ccc(-c2ccc3ncnc(Nc4ccc(OCc5cccc(C(F)(F)F)c5)cc4)c3c2)o1`, the inhibition was 6.4% in assay [1]; -2% in [2]; -2.32% in assay [3]; 4.42% in [4]; 4.38% in assay [5]; 0.9% in [6]. The inhibition in assay [7] was 1.81%; in assay [8] it was 0.98%; in [9] it was -0.43%; in assay [10], 1.49%.
Take `Nc1ncnc2occ(-c3ccc(NC(=O)Nc4cc(C(F)(F)F)ccc4F)cc3)c12`: the inhibition is 52% and 44.9% in [1]; 1.86% and 3.34% in assay [2]; 28.9% and 22% in assay [3]; 0.21% and -1.3% in assay [4]; 1.36% and 0.28% in assay [5]; 1.09% and -2.88% in assay [6]. For the same compound, the inhibition in assay [7] was 2.46% and -0.2%; in assay [8] it was 0.95% and 17.2%; in assay [9] it was 10.9% and 7.67%; in assay [10], 3.31% and 0.73%.
For the compound `COc1cc(Nc2ncc(-c3ccccc3)o2)cc(OC)c1`, the inhibition in [1] was 3.94%; in assay [2] it was -2.65%; in assay [3], -2%; in assay [4], 8.32%; in assay [5], 6.87%; in assay [6], 5.4%. Moreover, the inhibition in [7] is 5.83%; in [8], 0.33%; in [9], 3.11%; in assay [10], 2.1%.
With `CN1CCN(Cc2ccc(-c3cc4ncnc(Nc5ccc(OCc6cccc(F)c6)c(Cl)c5)c4s3)o2)CC1`, the inhibition in [1] was 2.94% and 2.8%; in [2], -2.39% and -1.61%; in [3], -2.07% and 0.69%; in assay [4] it was 1.34% and 4.72%; in assay [5], 2.47% and 5.81%; in assay [6] it was 1.29% and 2.75%. In addition, the inhibition is 3.39% and 4.31% in [7]; 0.91% in [8]; 1.06% in [9]; 10.5% and 0.88% in assay [10].
For `COc1cccc(Nc2nccc(-c3cnn4ncccc34)n2)c1`, the inhibition is 9.23% in assay [1]; -0.98% in assay [2]; 4.98% in assay [3]; 3.25% in [4]; 17% in [5]; 3.95% in assay [6]. Also, the inhibition in assay [7] was 19.1%; in assay [8], -0.93%; in [9], 11.1%; in [10], 0.27%.
For `CN1CCC(C(=O)Nc2n[nH]c3nc(-c4ccc(O)cc4)c(Br)cc23)CC1`, the inhibition in assay [1] was 7.35% and 7.26%; in [2], -0.9% and -1.12%; in [3], 0.97% and -0.81%; in assay [4] it was 4.19% and 1.14%; in [5] it was 2.06% and 2.14%; in [6], 1.92% and 0.51%. In addition, the inhibition in [7] was 1.89% and 0.99%; in assay [8], 2.14%; in assay [9] it was -0.62% and 1.07%; in assay [10], 1.72% and 4.51%.
As to `Fc1ccc(Nc2nccc(-c3c(-c4ccc(C(F)(F)F)cc4)nn4ncccc34)n2)cc1F`, the inhibition in assay [1] is 2.9%; in assay [2] it was -0.59%; in assay [3], -3.45%; in [4], 3.44%; in assay [5], 3.77%; in [6], 1.05%. Besides, the inhibition in assay [7] was 2.86%; in assay [8], -3.81%; in assay [9] it was -1.62%; in assay [10], 0.46%.
Take `O=C(O[C@H]1CN[C@H](C#Cc2cc3ncnc(Nc4ccc5c(cnn5Cc5ccccc5)c4)c3s2)C1)N1CCOCC1`: the inhibition is -0.96% in assay [1]; -2.05% in assay [2]; -3.6% in assay [3]; -1.75% in [4]; 7.49% in [5]; 0.29% in [6]. Moreover, the inhibition stood at 9.02% in assay [7], 1.41% in assay [8], 2.11% in assay [9] and 2.86% in assay [10].
On to `CCOc1ccc2c(-c3ccnc(Nc4cc(OC)cc(C(F)(F)F)c4)n3)cnn2n1`, for which the inhibition in assay [1] was 1.08%; in assay [2], -1.1%; in assay [3], -0.9%; in assay [4], -0.03%; in assay [5] it was 5.25%; in assay [6] it was -1.72%. Moreover, the inhibition in assay [7] was 10.2%; in [8], 3.54%; in [9], -4.92%; in [10], -3.8%.
`Cc1ccc(-c2cc3c(NC(=O)C4CC4)ncnc3o2)cc1`: the inhibition in assay [1] is 2.7%; in [2], -2.33%; in [3], -1.12%; in [4], 1.23%; in [5] it was 2.63%; in assay [6] it was 2.48%. For the same compound, the inhibition was 3.33% in [7], -4.86% in [8], -6.67% in assay [9] and 3.8% in assay [10].
For `CS(=O)(=O)CCNCc1ccoc1-c1ccc2ncnc(Nc3ccc(OCc4ccccc4)cc3)c2c1`, the inhibition in [1] is 0.43%; in assay [2], -0.09%; in assay [3], -1.85%; in [4], 1.09%; in assay [5], 2.87%; in assay [6], 0.63%. In addition, the inhibition is 4.62% in [7], 9.16% in assay [8], -0.68% in assay [9] and 0.65% in assay [10].
In the case of `N#Cc1cccc(Nc2ncc(-c3ccccc3)o2)c1`, the inhibition in assay [1] is 1.79%; in assay [2], -1.82%; in [3], 0.42%; in [4], 0.88%; in [5], -1.04%; in assay [6], -0.63%. In addition, the inhibition is -0.04% in assay [7], -0.3% in assay [8], -1.82% in [9] and 1.65% in [10].
As for `Nc1nccc(-c2c(-c3ccc(F)cc3)ncn2C2CCNCC2)n1`, the inhibition in assay [2] was 1.49% and -1%; in assay [3], -0.09% and 0.83%; in [4], -3.2% and 3.79%; in [5] it was 1.34% and 1.58%; in [6], -0.68% and 4.92%; in assay [7] it was 6.51% and 6.41%. Besides, the inhibition in [8] is 0.69% and 2.98%; in assay [9] it was -2.46% and -0.82%; in assay [10], -0.52% and 0.67%.
Take `CN1CCC(n2cnc(-c3ccc(F)cc3)c2-c2ccnc(NCCO)n2)CC1`: the inhibition in assay [1] was 3.15%; in assay [2] it was -1.01%; in [3], 3.27%; in [4], 3.91%; in [5], 2.41%; in [6] it was 1.87%. The inhibition in assay [7] was 2.25%; in [8], -3.16%; in assay [9], 4.51%; in [10], 9.04%.
On to `CCS(=O)(=O)c1ccc(OC)c(Nc2ncc(-c3cccc(F)c3)o2)c1`, for which the inhibition is 4.78% in [1]; -0.63% in assay [2]; 0.45% in [3]; 5.95% in assay [4]; 5.75% in assay [5]; 2.23% in [6]. The inhibition is 4.91% in assay [7], 0.49% in [8], -1.64% in assay [9] and -1.2% in [10].
